Test results from PubChem BioAssay AID430 (Sanford-Burnham Center for Chemical Genomics, 2006).
Screen size: about 63,000 compounds; about 1,100 (1.7%) were called active. What follows is part of a selection rich in actives, with near analogues and random picks from the rest. Potency and affinity values are given separately. Values without a mark were called inactive. No stated cut-off is given here; in the data, active means cytotoxicity above about 50%; inactive means the rest.

Assay: cytotoxicity in HPDE-C7 cells, cell-based, fluorescence, HTS (AID 430);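 further: cells exposed to compound for 48 hours before viability readout; 0% = vehicle and 100% = reference cytotoxic drug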
Conditions: HPDE-C7 pancreatic duct cells viability, at 10 µM, active compounds read high

Row | Compound | cytotoxicity
1 | Cn1nccc1C(=O)NCCN1C(=O)OC(C)(C)C1(C)O (stereo not given) | -1.1%
2 | CSCCOC(=O)c1[nH]c2c(c1C)C(=O)CC(c1ccco1)C2 (stereo not given) | 64.9% (active)
3 | Cc1csc(NC(=O)C2CCC(C)(C(=O)O)C2(C)C)n1 (stereo not given) | -12.1%
4 | COc1cccc(C2=CC(c3ccc(N(C)C)cc3)n3ncnc3N2)c1 (stereo not given) | -4.9%
5 | CCn1c2ccccc2c2cc(NC(=O)c3ccco3)ccc21 | 57.2% (active)
6 | Cc1ccc(Nc2nc(N)nc(CN3CCN(c4ccccc4)CC3)n2)cc1Cl | 72.1% (active)
7 | O=C(c1cccc2ccccc12)N1CCN(CC2CC=CCC2)CC1 (stereo not given) | -22%
8 | CC(C(=O)Nc1sccc1C(N)=O)N1C(=O)C2CC=CCC2C1=O (stereo not given) | -1.9%
9 | CC(=O)Nc1ccc(S(=O)(=O)N2CCN(c3cc(C)nc4ccccc34)CC2)cc1 | 2.1%
10 | CCCCc1ccc(CC(=O)O)cc1 | -6.3%
11 | O=C(Nc1ccc(N2CCOCC2)cc1)Nc1ccc2nc(-c3ccco3)c(-c3ccco3)nc2c1 | 76.2% (active)
12 | OCCSc1nc(-c2cccnc2)nc2ccccc12 | 5.1%
13 | O=C(Oc1ccccc1C(=O)N1CCOCC1)c1ccc(Br)cc1 | -14.1%
14 | COc1cc2c(C#N)c(N3CCCCC3)nc(N)c2c(N)n1 | 44.8%
15 | OCCOCCN1CCN(C(c2ccccc2)c2ccc(Cl)cc2)CC1 (stereo not given) | 50.4% (active)
16 | Clc1ccc2oc(-c3ccccc3)nc2c1 | -4.4%
17 | Cc1ccc(-c2nn3c(C)nnc3s2)cc1NC(=O)c1ccc(Br)o1 | -10.8%
18 | O=C(O)/C=C/c1ccc(O)c(O)c1 | -18.3%
19 | CCN1CCN(c2ncc3c(n2)CC(c2ccc(OC)c(OC)c2)CC3=O)CC1 (stereo not given) | 7.7%
20 | COC(=O)c1ccc(Sc2ccc(C)cc2)c(N)c1 | 9.4%
21 | CC1CC(C)CN(C(=O)C(NS(=O)(=O)c2ccc3c(c2)oc(=O)n3C)C(C)C)C1 (stereo not given) | 9.9%
22 | C1CCc2c(nc3nnnn3c2N2CCOCC2)C1 | -9.2%
23 | Cc1cc(C)n(CC(=O)n2c3c(c4ccccc42)CCCC3)n1 | -18.6%
24 | O=C(Nc1ccc2c(c1)oc1ccccc12)c1ccc(Br)o1 | 3.1%
25 | Clc1ccc(-n2ncc3c(NCc4ccco4)ncnc32)cc1 | 17.4%
